High-throughput results (PubChem)
Efflux pump mplx = inhibitors of Candida antifungal efflux pumps expressed in yeast | hit rate 0.44% among 330,000 | AID 485275 | inhibition, % at 10 µM | S. cerevisiae Candida pump triplex, Nile Red efflux;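 active = plate passing quality check with inhibition over a set limit, or well fluorescence over plate mean plus 4 SD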;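 note: Nile Red retained in pooled yeast measured as flow cytometry median fluorescence; higher means more Nile Red kept so more efflux inhibition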
ALR H2O2 inh = inhibitors of human sulfhydryl oxidase ALR; P55789; purified ALR, DTT oxidation, H2O2 HRP-luminol luminescence; inhibition, % (concentration not given with the values); hit rate 3.8% among 290,000; AID 485317;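 active = mean replicate inhibition above about 79%, with every replicate also reaching it, limit read from the data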
Rtt109 HAT inh = inhibitors of Candida albicans Rtt109/Vps75 histone acetyltransferase. inhibition, % at 34.9 µM. hit rate 0.16% among 330,000. purified Rtt109/Vps75, ThioGlo CoA-SH fluorescence, 4 h. Q5AAJ8;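 active = inhibition of at least 50% in every replicate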
GRK2 aptamer HTS = human GRK2 inhibition via aptamer displacement | bead flow cytometry, FAM-aptamer displacement from GRK2 | inhibition of aptamer binding, % at 10 µM | P25098 | hit rate 0.59% among 330,000;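 active = inhibition of aptamer binding above 40%, roughly 3 SD of noise, on plates passing a quality check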;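 note: median bead fluorescence of bound FAM aptamer so fluorescent compounds give negative values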
Target sequence (P25098 whole entry, looked up): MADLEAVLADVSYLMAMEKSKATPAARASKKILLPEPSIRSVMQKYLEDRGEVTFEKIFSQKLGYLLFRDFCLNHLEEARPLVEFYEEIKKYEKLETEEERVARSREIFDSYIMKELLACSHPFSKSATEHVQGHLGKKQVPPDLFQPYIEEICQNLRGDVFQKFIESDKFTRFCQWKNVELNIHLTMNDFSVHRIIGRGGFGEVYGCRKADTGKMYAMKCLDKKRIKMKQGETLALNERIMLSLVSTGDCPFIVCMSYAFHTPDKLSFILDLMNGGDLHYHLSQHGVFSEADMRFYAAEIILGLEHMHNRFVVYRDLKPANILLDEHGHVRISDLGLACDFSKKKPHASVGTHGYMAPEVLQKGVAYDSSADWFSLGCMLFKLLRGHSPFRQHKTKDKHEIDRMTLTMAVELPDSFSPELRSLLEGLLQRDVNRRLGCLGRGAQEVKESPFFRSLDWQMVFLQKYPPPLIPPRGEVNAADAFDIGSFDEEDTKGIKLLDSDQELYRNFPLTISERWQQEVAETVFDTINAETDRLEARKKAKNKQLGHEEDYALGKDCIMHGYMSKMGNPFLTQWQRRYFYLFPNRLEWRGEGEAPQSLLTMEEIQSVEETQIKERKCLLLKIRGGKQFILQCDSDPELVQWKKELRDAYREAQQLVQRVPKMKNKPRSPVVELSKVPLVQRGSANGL
HDAC3 inh = human HDAC3 inhibition; AID 2718; inhibition, % at 8.3 µM; O15379; hit rate 0.15% among 320,000; recombinant HDAC3, fluorogenic peptide/trypsin coupled, fluorescence; in the data active = inhibition above about 26%, passing the limit was not always enough
Rce1 inhib = blocks yeast Ras-converting enzyme; Q03530; yeast membranes, quenched prenylated peptide cleavage fluorescence; calls only; hit rate 0.27% among 290,000;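 active = fall in fluorescence gain of 50% or more versus controls, with final raw signal at or below 3038400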
A number is an active result; n = inactive; u = inconclusive; x = no result shown; + = active, no number. Shown are actives, neighbours in structure and some others; about 4.5% of the full set was active somewhere.

SMILES | Efflux pump mplx | ALR H2O2 inh | Rtt109 HAT inh | GRK2 aptamer HTS | HDAC3 inh | Rce1 inhib
CCc1nc(SCC(=O)Nc2ccc(C(=O)O)cc2)n[nH]1 | n | 99 | n | n | n | n
O=C(c1ccc2ncsc2c1)N1CCN(c2ccccc2Cl)CC1 | n | n | n | n | n | n
O=C(CSc1nc(O)cc(=O)n1-c1ccc(Cl)c(Cl)c1)Nc1ccc(Cl)cc1Cl | n | 98.4 | n | n | n | n
COc1cc(/C=N/N(C)c2ccccc2)ccc1O | n | 99 | x | n | n | n
O=C(Cn1ccc(NC(=O)OCc2ccccc2)nc1=O)NCc1ccccn1 | n | n | n | n | n | x
Cc1cccc(-n2c(CNC(=O)COc3ccccc3)nnc2SCC(=O)Nc2nccs2)c1 | n | n | n | n | n | x
Cc1ccc(S(=O)(=O)NCCC(=O)NCC(c2ccco2)N2CCCCC2)cc1C (stereo not drawn) | n | n | n | n | n | n
Nc1cc(N)cc(-c2nc3ccccc3[nH]2)c1 | n | n | u | n | n | x
Cc1ccc(N2C(=O)CC(Cc3ccc(Cl)cc3)C2=O)cc1 (stereo not drawn) | n | n | n | n | n | n
O=C(CSc1nc2scc(-c3ccco3)c2c(=O)n1-c1ccccc1)NCC1CCCO1 (stereo not drawn) | n | 95.9 | n | n | n | n
NS(=O)(=O)c1ccc(N/N=C/c2cn(-c3ccccc3)nc2-c2cccs2)c([N+](=O)[O-])c1 | n | n | n | n | n | n
CCOC(=O)c1oc2c(O)c(O)ccc2c(=O)c1-c1nncn1-c1ccccc1 | n | x | n | n | n | n
CCCCN(C)S(=O)(=O)c1ccc(C(=O)Nc2nnc(-c3ccco3)o2)cc1 | n | 84.1 | x | n | n | x
O=C(COC(=O)/C=C/c1ccccc1Cl)NC1CCCCCC1 | n | n | n | n | n | x
O=C(c1ccc(F)cc1)N1CCC(C(=O)N2CCN(c3ncccn3)CC2)CC1 | n | n | n | n | n | x
CCCOC(=O)c1ccc(Oc2cn[nH]c2-c2ccc(O)cc2O)cc1 | n | 85 | n | n | n | n
CCN(CC)c1ccc(NC(=O)c2ccc(Br)o2)cc1 | n | 96.4 | n | n | n | n
COc1ccc(-n2c(SCC(=O)Nc3ccccc3)nnc2-c2ccoc2C)cc1 | n | 96 | n | n | n | n
Cc1cccc(NS(=O)(=O)c2ccc(C(=O)NCCCN3CCCC3=O)cc2)c1C | n | n | n | n | x | n
Nc1nc(-c2cc3c(cc2Cl)OCCO3)cs1 | n | 99 | n | n | n | n
O=C(c1cn(-c2ccccc2)nc1-c1cccnc1)N1CCCC(C(F)(F)F)C1 (stereo not drawn) | n | n | n | n | n | n
COCCn1c(SCC(=O)Nc2cc(C)on2)nc2c(c1=O)SCC2 | n | n | n | n | x | n
CC(=O)N1CCOCCOCCN(C(C)=O)CCOCC1 | n | n | n | n | n | n
COC(=O)c1c(NC(=O)c2ccco2)sc2c1CCC2 | n | n | n | n | n | n
S=C(NCCc1ccccn1)Nc1cccc(Cl)c1 | n | 97 | n | n | n | n
SMILES | Efflux pump mplx | ALR H2O2 inh | Rtt109 HAT inh | GRK2 aptamer HTS | HDAC3 inh | Rce1 inhib
COc1ccccc1C(=O)OCc1c(-c2ccccc2)ncc2ccccc12 | n | x | n | n | n | x
Cn1c(CNc2ccc(Br)cc2)nc2ccccc21 | n | 96.4 | n | n | n | n
Cn1c(CNc2ccc(O)cc2)nc2ccccc21 | n | 98.9 | n | n | n | n
Cc1ccc(NS(=O)(=O)c2cccc(C(=O)N3CCCCCCC3)c2)cc1 | n | n | x | n | n | n
CCCCCN=C(N)N/N=C/c1c[nH]c2ccc(OC)cc12 | n | n | 78 | n | n | n
CC(C)OC(=O)c1c(N)n(CCCN2CCOCC2)c2nc3ccccc3nc12 | n | n | n | n | n | +
O=c1c(-c2ccc(O)cc2O)coc2cc(O)cc(O)c12 | n | 81 | n | n | n | n
Cc1cccn2c(=O)c3cc(C#N)c(=NC(=O)c4ccccc4)n(Cc4ccco4)c3nc12 | n | 89.3 | n | n | n | n
